Bioassay records as filed in PubChem.
Mot1-301 SUMO = yeast Mot1-301 growth rescue at high temperature, primary screen, SUMOylation pathway inhibitor project, S. cerevisiae, ATP luminescence, 38.5C | S. cerevisiae Mot1-301 growth rescue; percent above DMSO median, 100 means doubled | 320,000 compounds, 1% hits | growth rescue, % at 18.8 µM;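 active = every valid replicate shows activation above 250% relative to neutral control wells; inactive = the rest, any valid replicate at or below 250%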;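 also: OY570 slx delta 5 strain wells were the positive control but not used for scaling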
aDG glyco act = activators of alpha-DG glycosylation, primary screen, uHTS, Pro5-aDG cells, AlphaScreen; alpha-DG glycosylation AlphaScreen (IIH6); 0% Pro5, 100% B10-LARGE cell signal; activation, % at 10 µM; 360,000 compounds, 0.22% hits; AID 624168, 2012;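 active = activation of at least 8% versus controls, or a plate z-score of at least 8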;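 also: Pro5 are CHO cells carrying HIG-tagged alpha-DG that lacks glycosylation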
H9c2 protect = cardioprotection against H2O2-induced cell death, primary screen, uHTS, H9c2 cells, ATPLite luminescence. H9c2 cardiomyocytes, H2O2 injury protection, 2 h. protection from H2O2 cell death, % at 20 µM. 360,000 compounds, 0.63% hits;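 active = compounds giving at least 50% protection of heart cells from peroxide-induced death in the single-dose screen, raw or plate-pattern-corrected value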;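 also: 0% = DMSO wells with peroxide and 100% = DMSO wells without peroxide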
MPTP inh = mitochondrial permeability transition pore inhibitors, primary screen, biochemical, isolated mouse mitochondria, absorbance | AID 602449, 2012 | inhibition, % at 10 µM | Ca2+ swelling absorbance, 30 min | 360,000 compounds, 1.4% hits;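 active = inhibition of 50% or more, scaled per plate between neutral and stimulator controls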;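 also: 0% = DMSO wells given calcium and 100% = 1 mM EGTA wells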
CR mimetic SO = reduction of superoxide in aged yeast, primary screen, HTS | 330,000 compounds, 0.18% hits | superoxide response (% of plate mean), % at 10 µM | S. cerevisiae aged cells, superoxide DHE fluorescence; stronger effect = lower value | AID 2690, 2010;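 active = superoxide response under a set limit, about three screen SD below normal, cut at about 65% in these data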;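 also: yeast aged for seven days with compound at 30 °C before DHE staining; 100% = average MFI of all compound-treated wells on the plate with controls excluded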
FAS TE block = FAS thioesterase domain inhibitors, primary screen, biochemical, fluorescence intensity, uHTS. Fatty acid synthase (Homo sapiens), P49327. recombinant FAS-TE, OMFH fluorogenic substrate, fluorescence endpoint. inhibition, % at 15 µM. 360,000 compounds, 0.67% hits. AID 602261, 2012;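 active = compounds whose normalised, plate-corrected inhibition of enzyme fluorescence in the single-dose primary screen is 50% or more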;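 also: 0% = DMSO with enzyme and 100% = substrate without enzyme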
An asterisk follows results filed as active; · = no result given; + = active, no number. Only some compounds are listed: those with a hit (about 3.8% of all), similar ones and a draw of the others.

SMILES	Mot1-301 SUMO	aDG glyco act	H9c2 protect	MPTP inh	CR mimetic SO	FAS TE block
O=C(Nc1ccc(F)cc1)c1cc(S(=O)(=O)Nc2ccc(F)cc2)cs1	564	0	-10	43	114	11
CCC(CC)C(=O)N(CCc1ccc(OC)cc1)Cc1nc2ccccc2c(=O)[nH]1	-32	0	56*	0	102	7
NC(=O)c1cccc(-c2coc3c(C(=O)NCCc4ccccc4)cccc23)c1	·	0	60*	0	·	12
C/C(=N\NC(=S)Nc1ccccc1C)c1cc2ccccc2o1	0	0	7	3	100	24
COc1ccccc1NC(=O)CSC1=NC(=O)C(Cc2ccccc2)C(=O)N1 (configuration not stated)	-2	0	2	0	97	-2
OCCCNc1nc(-c2ccccc2)c2cc(Br)ccc2n1	826*	0	-7	0	79	0
Cc1ccc([N+](=O)[O-])cc1NC(=O)c1ccccc1	6	0	-3	-1	98	16
COc1ccc(C(=O)C(C)OC(=O)CN2C(=O)c3ccccc3C2=O)cc1 (configuration not stated)	7	0	-2	0	116	2
O=C(O)CNC(=S)N(Cc1ccccc1F)C1CCCCC1	+	0	4	-4	105	-5
CSc1ccc(CN2CCC(Oc3ccc(C(=O)N4CCCC4)cc3)CC2)cc1	277*	1	-1	-2	77	-7
CCc1cccc(CC)c1N1C(=O)C2=C(SCCCS2)C1=O	·	1	-1	0	·	-27
COc1ccc(Nc2nnc(-c3ccc(O)cc3)c3ccccc23)cc1C(N)=O	265	0	57*	-2	94	-3
COc1ccc2nc(-c3ccco3)c(-c3ccco3)nc2c1	-6	0	5	4	98	2
O=c1[nH]nc(Cc2ccc([N+](=O)[O-])cc2)c2ccccc12	-5	0	64*	0	100	4
O=C(c1ccc(N2CCCC2=O)cc1)N1CCN(c2ccc(Cl)cc2)CC1	-14	0	-4	-2	100	-2
NC(=O)c1nsc(C(=O)N(CCc2ccccc2)C(C(=O)NC2CCCC2)c2ccco2)c1N (configuration not stated)	-5	0	78*	2	102	19
COc1cc(C2C(C#N)=C(N)OC3=C2C(=O)CC(C)(C)C3)ccc1OCCN1CCOCC1 (configuration not stated)	-2	0	13	4	83	-6
O=C(NCC(=O)N1CCc2ccccc2C1)c1ccccc1Cl	-14	0	-1	8	100	-3
COc1ccccc1S(=O)(=O)N1CCNC(=O)C1	-1	0	-2	-1	90	-3
Cc1cc2c(N=O)c(NO)ccc2[nH]1	-7	1	57*	1	108	-25
Cc1c(NC(=O)C(C)OC(=O)COc2ccc(C#N)cc2)c(=O)n(-c2ccccc2)n1C (configuration not stated)	0	0	-4	-2	93	-7
O=C(c1[nH]c(C(F)(F)F)nc1-c1ccccc1)N1CCN(c2cccc(C(F)(F)F)n2)CC1	·	0	-2	1	·	-7
O=C1CC(c2ccc(F)cc2)CC(O)=C1C=NCCN1CCNCC1 (configuration not stated)	301*	0	5	-4	119	-15
Oc1ccc(-c2nc(-c3ccc(O)c(O)c3)cs2)cc1	70	0	53*	16	104	-8
COc1cc(S(=O)(=O)NC2CCSc3ccccc32)ccc1NC(C)=O (configuration not stated)	95	0	-5	0	73	3
SMILES	Mot1-301 SUMO	aDG glyco act	H9c2 protect	MPTP inh	CR mimetic SO	FAS TE block
CCOC(=O)C1=CCC2C(=O)N(C3CCCCC3)C(=O)C12 (configuration not stated)	·	0	3	-1	·	2
O=C(NC1CCN(Cc2ccccc2)CC1)C1CCN(S(=O)(=O)c2cccc([N+](=O)[O-])c2)CC1	49	0	-3	0	106	-2
CC(Sc1nc2c(c(=O)[nH]1)CCCC2)C(=O)Nc1ccc(Br)cn1 (configuration not stated)	179	0	1	0	130	1
CCCSc1ccc([C@H]2N[C@@](Cc3ccccc3)(C(=O)OC)[C@H]3C(=O)N(CC)C(=O)[C@@H]23)cc1	-22	0	4	0	102	30
CC(C)CC(NC(=O)c1ccc(Cl)cc1Cl)C(=O)O (configuration not stated)	271*	0	-10	-1	102	-12
COC(=O)C1=C(C(=O)OC)[C@]2([C@@H]3CC=CCN[C@@H](Cc4ccccc4)C(=O)N3Cc3ccccc3)C=C[C@H]1O2	·	0	3	0	·	41
O=C(CCc1nc2ccccc2c(=O)[nH]1)N1CCN(S(=O)(=O)c2cccc([N+](=O)[O-])c2)CC1	-1	0	70*	0	95	-4
Cc1ccc(C(=O)Nc2c(C)n(C)n(-c3ccccc3)c2=O)cc1S(=O)(=O)N1CCCCC1	15	0	-3	-1	97	1
O=[N+]([O-])c1cccnc1N/N=C/c1ccccc1O	-13	0	30	-2	113	3
O=C(Nc1ccc2nc(N3CCOCC3)sc2c1)c1cc2ccccc2o1	·	0	68*	-2	·	10
COc1ccccc1CNC(=O)CCS(=O)(=O)c1ccc2c(c1)CCN2C(C)=O	8	5.3*	-2	-3	124	-3
O=C(CCN1C(=O)C2C3CCC(C3)C2C1=O)OCC(=O)c1ccc(Cl)cc1 (configuration not stated)	-1	0	6	0	113	-2
COc1cc(OC)c2c(-c3ccccc3)cc(=O)oc2c1	319*	0	-2	0	154	16
CC1Oc2cc3oc4c(O)c(O)ccc4c(=O)c3c(O)c2C1(C)C (configuration not stated)	-18	0	-5	32	149	52*
CCOC(=O)c1cnc(-n2nc(C)cc2C)nc1Nc1ccc(OC)cc1	-21	4	50*	0	102	0
C/C(=N\N(c1ccccc1)c1ccccc1)c1ccco1	187	0	0	2	88	20
COc1cc2[nH]c(=O)n3nc(-c4ccccc4)nc3c2cc1OC	10	0	95*	2	102	-2
COc1cc(/C=N/NC(=O)c2cccnc2)ccc1OCC(=O)Nc1ccccc1Cl	-9	1	51*	0	107	0
COc1cc2c(C#CCCO)c(-c3ccsc3)oc(=O)c2cc1OC	-1	0	64*	-2	113	-5
O=C(COc1ccc(F)cc1Cl)Nc1nc(-c2ccccn2)cs1	211	1	61*	0	86	2
